# Screening results as filed in PubChem BioAssay.
# TROY signal inh – inhibitors of TROY-driven NF-kB signaling, primary screen, Q293 LMP1-TROYcd cells, NF-kB luciferase, uHTS | Q293 LMP1-TROYcd NF-kB luciferase reporter, 4 h | inhibition, % at 10 µM | hit rate 0.98% among 360,000;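 active means compounds whose plate-normalised and pattern-corrected inhibition of the luciferase reporter signal at the single screening dose is 50% or more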
# TWEAK Fn14 block – inhibitors of TWEAK-Fn14 signaling, primary screen, luciferase reporter cells, uHTS | TWEAK-stimulated Fn14 reporter cells, luciferase luminescence, 8 h | inhibition, % at 10 µM | hit rate 2% among 360,000; in the data active means inhibition above about 50%
# LGR2 antag – inhibitors of bursicon-induced LGR2 CRE-luciferase signal, primary screen, cell-based, HEK293, CRE-luciferase reporter, bursicon stimulation. Drosophila bursicon receptor LGR2 (rickets). bursicon-stimulated, 4 h. inhibition, % at 9.99 µM. hit rate 0.35% among 380,000. AID 720647, 2013;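 active means drop in luminescence signal, shown as inhibition above about 50% in the replicate tests, limit read from the data, passing the limit was not always enough; inconclusive means probably only some replicates passing the limit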;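 further: agonist challenge used bursicon conditioned medium at about half maximal strength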
# EWS-Fli block – EWS/Fli-driven NR0B1 reporter inhibitors, primary screen, A673 cells, NR0B1 luciferase, luminescence, MLPCN library; viability-normalised; inhibition, % at 12.6 µM; hit rate 0.67% among 350,000; AID 651661, 2012;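 active means mean inhibition of at least 50% after viability correction, with every replicate also passing that limit; inconclusive means mean reaches 50% but only one of two replicates passes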;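 further: firefly luciferase signal divided by Alamar Blue viability fluorescence both relative to DMSO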
# EBV LMP1 NFkB – EBV LMP1-driven NF-kappaB luciferase reporter inhibitors, primary screen, cell-based, luminescence, single point | inhibition, % at 12.5 µM | AID 504558, 2011 | hit rate 0.69% among 350,000 | LMP1-induced NF-kappaB luciferase reporter cells; in the data active means inhibition above about 41%; inconclusive means no clear call, values can overlap the other calls;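 further: 0% = neutral control wells and 100% = reference inhibitor control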
# * marks the source's active call; other numbers are inactive results; ? = inconclusive; · = no result shown. In the library only some 2.6% were active in any assay of this set; here they are far more common.
SMILES,TROY signal inh,TWEAK Fn14 block,LGR2 antag,EWS-Fli block,EBV LMP1 NFkB
COc1ccc(NC(=O)CN2CCC3(O)CCCCC3C2c2ccccc2OC)cc1 (configuration not stated),·,·,11.1,·,·
CCCC#Cc1cnc2c(c1)C(=O)N([C@H](C)CO)C[C@@H](C)[C@H](CN(C)CCC)O2,·,·,10.9,-6.9,·
O=C1CCCC2=C1C(c1ccco1)Nc1ccc(C(=O)c3ccccc3)cc1N2 (configuration not stated),-10.4,29.2,·,·,-6.6
CC(C)N(C(=O)COC(=O)c1ccccc1C(=O)c1ccc(Cl)c([N+](=O)[O-])c1)C(C)C,74.2*,35.4,94.3*,?,-5.5
COC(=O)N/N=C/c1cccs1,-33.1,7.7,9.6,2.8,-1.9
Cc1cc(C)c(O)c(NC(=S)NC(=O)Cc2ccccc2)c1,-20.8,71.7*,6.9,-7.8,1.1
CN(C)c1cccc(/C=C(\C#N)c2ccccc2)c1,-29.7,31.0,11.7,55.0*,-36.2
O=C(N[C@H]1CC[C@@H](CC(=O)N2CCOCC2)O[C@H]1CO)c1ccccn1,·,·,-2.9,·,·
CC1CCCC(C)N1CC(O)COCc1ccccc1 (configuration not stated),-19.1,21.9,9.4,6.2,7.3
COc1ccc(CC(=O)NC(C)c2nnc(SCc3nc4ccccc4c(=O)[nH]3)n2C)cc1 (configuration not stated),·,75.1*,·,·,1.0
C[C@@H]1CN([C@@H](C)CO)C(=O)c2cc(-c3ccccc3F)cnc2O[C@H]1CN(C)C(=O)C1CCC1,·,·,-20.4,0.0,·
CN(C)S(=O)(=O)c1ccc(-c2csc(N/N=C/c3ccc(O)cc3)n2)cc1,68.7*,98.7*,5.8,55.8*,-34.7
O=C(N/N=C\c1cc(Br)cs1)c1ccncc1,-28.6,-8.8,-4.0,-3.5,-3.5
Cc1cccc(C)c1N=C1NN=C(c2ccccc2F)CS1,-24.7,11.4,-25.2,·,-9.1
Cc1cc(=O)[nH]c(N/N=C/c2cc(C)n(-c3ccccc3)c2C)n1,25.3,25.0,-7.7,-21.8,-1.5
CC1=NNC(=O)C1CC(=O)N/N=C/c1cccs1 (configuration not stated),54.2*,-13.9,-7.7,0.3,-2.6
S=C(N/N=C1\CCc2ccccc21)NC1CCCCC1,70.9*,74.2*,9.7,-4.0,-5.0
C[C@@H]1CN([C@@H](C)CO)C(=O)c2cc(-c3cccc(C(=O)N(C)C)c3)cnc2O[C@@H]1CN(C)S(=O)(=O)c1cccc(F)c1,·,·,-7.1,-20.2,·
C[C@@H]1CN([C@H](C)CO)C(=O)c2cc(C#CCN(C)C)cnc2O[C@H]1CN(C)C(=O)CCN1CCCCC1,·,·,-15.5,-7.4,·
COc1ccc2c(c1)C(=O)N1[C@H]3c4cc(C)ccc4OC[C@@H]3[C@H](c3ccccc3)[C@]1(C)C(=O)N2,16.5,15.7,3.1,64.1*,38.3
C[C@@H]1CN([C@@H](C)CO)S(=O)(=O)c2ccc(C3=CCCCC3)cc2O[C@@H]1CN(C)C(=O)C1CCCCC1,·,·,16.0,-0.4,·
O=C(CN1C(=O)CCC1=O)Nc1nc(-c2nc3ccccc3s2)cs1,-6.1,82.8*,-54.4,-84.0,-1.6
COc1ccc(S(=O)(=O)N(C)C[C@@H]2Oc3c(NC(=O)NC(C)C)cccc3C(=O)N([C@H](C)CO)C[C@@H]2C)cc1,·,·,6.5,-1.4,·
Cc1ccc(/C=N/Nc2cccc(C(=O)O)c2)s1,-25.3,-17.8,57.7*,·,13.8
COc1ccc(CN2C(=O)C(C)=C(C)C2OC)cc1 (configuration not stated),-2.4,90.0*,-3.2,-3.8,-7.0
SMILES,TROY signal inh,TWEAK Fn14 block,LGR2 antag,EWS-Fli block,EBV LMP1 NFkB
COc1cc(C2c3cc4c(cc3OC(NCCc3ccccc3)C2C)OCO4)cc(OC)c1OC (configuration not stated),15.2,4.8,-20.0,54.2*,8.2
Cc1ccc(F)cc1-c1cc(C(=O)NCc2cc(C(F)(F)F)cc(C(F)(F)F)c2)[nH]n1,53.0*,19.2,6.3,-4.4,·
CO[C@H]1CN(C)C(=O)c2cc(NC(=O)C3CC3)ccc2OC[C@H](C)N(Cc2cccc(F)c2)C[C@H]1C,·,·,-1.8,7.4,·
C[C@@H]1CN([C@@H](C)CO)C(=O)c2cccc(NC(=O)NC3CCCCC3)c2O[C@@H]1CN(C)C(=O)Nc1ccccc1,·,·,1.5,-6.9,·
COc1ccc(-c2cc(=O)c3ccc(O)cc3o2)cc1,-69.8,0.3,-18.3,-69.1,1.4
C[C@@H]1CN([C@@H](C)CO)S(=O)(=O)c2ccc(C3=CCCC3)cc2O[C@H]1CN(C)CC1CCOCC1,·,·,5.4,17.3,·
O=C(CSc1ccc(-c2ccccn2)nn1)c1ccc(F)cc1,-10.6,81.8*,-8.5,-7.0,6.9
COCC(=O)N1CC[C@@H]2[C@H]1c1cc(-c3ccccc3)ccc1N(C)[C@H]2CO,·,·,13.7,-9.1,·
Cc1cc(C)c(C(=O)/C=C/c2cccc3ccccc23)c(=O)[nH]1,53.7*,94.8*,67.3*,21.1,58.5*
CCOC(=O)c1c(NC(=O)COc2cccc3c2CCN(C)C3=O)sc2c1CCC2,39.0,73.5*,5.1,-0.7,13.2
Oc1ccc(C[C@H]2CNC(=S)N2CC2CCCN2C[C@H](Cc2ccc(O)cc2)N2C[C@H](Cc3ccc(O)cc3)N(CC3CCCCCC3)C2=S)cc1 (some centres not stated),35.3,88.6*,10.1,41.9,-26.7
CCOC(=O)c1sc(N(Cc2ccccc2)C(=O)CCl)nc1C,-0.2,-36.0,-6.3,56.9*,0.9
O=C(c1cccnc1)N1C[C@@H]2[C@H](c3ccccc31)[C@@H](CO)N2C(=O)Nc1cccc(F)c1,·,·,0.0,3.1,·
COCC#Cc1cnc2c(c1)C(=O)N([C@H](C)CO)C[C@@H](C)[C@H](CN(C)C(=O)Nc1ccccc1F)O2,·,·,-14.3,-13.1,·
CNC[C@H]1OCCCC[C@@H](C)Oc2ccc(NS(=O)(=O)c3cn(C)cn3)cc2C(=O)N([C@@H](C)CO)C[C@H]1C,·,·,12.1,-10.0,·
COc1ccc(C(=O)Cn2c(C)nc([N+](=O)[O-])c2Br)cc1,15.7,50.1*,20.0,15.9,-9.9
C[C@@H]1CCCCO[C@@H](CN(C)Cc2ccc(C(=O)O)cc2)[C@H](C)CN([C@@H](C)CO)C(=O)c2cc(NC(=O)NC3CCCCC3)ccc2O1,·,·,11.8,-13.1,·
C=CCN1C(=O)S/C(=C/c2ccc(Sc3nc4ccccc4[nH]3)o2)C1=O,51.5*,73.2*,-19.3,·,19.9
CCCCC1(CO)C(=O)N(c2ccccc2)N(c2ccccc2)C1=O,-10.2,2.7,5.3,-0.4,-5.2
C[C@@H]1CN([C@H](C)CO)S(=O)(=O)c2ccc(-c3ccc(F)cc3)cc2O[C@H]1CN(C)C(=O)C1CCOCC1,·,·,-9.3,-1.4,·
COc1ccc(NC(=O)c2nc3ccccc3s2)cc1,38.2,61.0*,14.8,-36.3,-15.6
